# Measured values taken from PubChem BioAssay (EPA / NIEHS).
# Inconclusive results are not listed. More than one record can exist for a structure, and the calls need not agree. Active and inactive are the calls of the source. The calls were made as follows, unless noted: active = hit-call score of the fitted dose curve at least 0.9, where 1 is the maximum; inactive = score below 0.9.
# Tests used:
# [1] = CCTE_Shafer_MEA_dev_firing_rate_mean: CCTE's Neural Network Formation Assay for Mean Firing Rate, Shafer Lab (AID 2284031);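 as to AC50: curve fitted for loss of firing so AC50 reflects decreased mean firing rate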
# In short: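 Extracellular spike frequency, AUC over DIV 5–12 recordings, in rat cortical neuron MEA cultures dosed from plating; loss direction vs DMSO.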
# [2] = CCTE_Shafer_MEA_dev_active_electrodes_number: CCTE's Neural Network Formation Assay for Number of Active Electrodes, Shafer Lab (AID 2284040; active = hit-call score of the fitted dose curve at least 0.9, where 1 is the maximum;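 as to AC50: potency for loss of active electrodes versus DMSO so lower counts are hits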)
# In short: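 Developing rat cortical networks on MEAs, exposed DIV 0–12. Value is the AUC of active-electrode counts (≥5 spikes/min) from days 5, 7, 9, 12, relative to DMSO.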
# [3] = CCTE_Shafer_MEA_dev_burst_rate: CCTE's Neural Network Formation Assay for Burst Rate, Shafer Lab (AID 2284042);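 as to AC50: potency for loss of burst rate below DMSO control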
# In short: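 Primary rat cortical neurons on PEI-coated 48-well MEA plates (laminin added with cells at plating) (16 electrodes/well), exposed from plating to day 12, dosing renewed at DIV 5 and 9. Burst rate averaged over active electrodes, recorded DIV 5, 7, 9, 12, summarized as AUC; loss versus DMSO.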
# [4] = CCTE_Shafer_MEA_dev_bursting_electrodes_number: CCTE's Neural Network Formation Assay for Number of Bursting Electrodes, Shafer Lab (AID 2284043; active = hit-call score of the fitted dose curve at least 0.9, where 1 is the maximum;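 as to AC50: potency is for loss of bursting electrodes relative to DMSO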)
# In short: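 Number of electrodes reaching ≥1 burst every 2 min was recorded at DIV 5, 7, 9 and 12 and collapsed as trapezoidal area under the curve. Cultures were rat cortical neurons on MEA plates, dosed continuously from plating with medium and treatment refreshed on DIV 5 and 9.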
# [5] = CCTE_Deisenroth_AIME_384WELL_CTox_Active: Cytotoxicity Assessment (CTOX) in CCTE's 384-well Estrogen Receptor Transactivation Assay with AIME metabolic competence (metabolism positive), Deisenroth Lab (AID 2284037; active = hit-call score of the fitted dose curve at least 0.9, where 1 is the maximum;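 also: chemicals first conditioned 2 h by alginate-bound induced rat liver S9 before cells; activity means signal loss indicating cell death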)
# In short: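 Cytotoxicity in VM7Luc4E2 breast cells, 24 hour, measured as protease-substrate fluorescence loss, after 2-hour metabolic conditioning with induced rat hepatic S9 in alginate microspheres. Concentrations 0.002 - 200 uM, 10 points, bidirectional fitting.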
# [6] = CCTE_Deisenroth_AIME_384WELL_CTox_Inactive: Cytotoxicity Assessment (CTOX) in CCTE's 384-well Estrogen Receptor Transactivation Assay without AIME metabolic competence (metabolism negative), Deisenroth Lab (AID 2284039; active = hit-call score of the fitted dose curve at least 0.9, where 1 is the maximum;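 also: cell viability via live-cell protease substrate cleaved to fluorescent probe; cells exposed 24 h to medium preincubated 2 h with alginate-water beads without S9; loss of fluorescence signal means loss of viability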)
# In short: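 VM7Luc4E2 cells, metabolism-negative arm: test chemicals (0.002–200 uM, 10 points) pre-incubated 2 h with alginate-water microspheres, then medium transferred to cells for 24 h. Viability read as protease-substrate cleavage to fluorescent probe; loss-of-signal, bidirectional fitting.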
# [7] = biological target: Estrogen receptor (Homo sapiens) (UniProt P03372); experiment: CCTE_Deisenroth_AIME_384WELL_LUC_Shift: CCTE's 384-well Estrogen Receptor Transactivation Assay with AIME metabolic competence data shift (ERTA luciferase; difference in metabolism positive and negative), Deisenroth Lab (AID 2284041);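 also: shift is response with S9 minus without S9 so positive means metabolism raised ER signal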
# In short: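 Test chemicals (0.002–200 uM, 10-point) were pre-incubated 2 h with alginate microspheres containing phenobarbital/beta-naphthoflavone-induced male Sprague Dawley rat liver S9 or water, then medium was transferred to VM7Luc4E2 cells for 24 h luciferase readout; shift = S9-positive minus S9-negative normalized response.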
# [8] = biological target: Estrogen receptor (Homo sapiens) (UniProt P03372); experiment: CCTE_Deisenroth_AIME_384WELL_LUC_Active: CCTE's 384-well Estrogen Receptor Transactivation Assay with AIME metabolic competence (ERTA luciferase; metabolism positive), Deisenroth Lab (AID 2284030; active = hit-call score of the fitted dose curve at least 0.9, where 1 is the maximum)
# In short: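 Test chemicals (10-point series, 0.002 - 200 uM) were preincubated 2 hours with alginate-immobilized phenobarbital/beta-naphthoflavone-induced male Sprague Dawley rat liver S9; conditioned medium then went onto VM7Luc4E2 breast cells for 24 hour. Luciferase gain-of-signal fitted relative to 17beta-estradiol.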
# [9] = biological target: Estrogen receptor (Homo sapiens) (UniProt P03372); experiment: CCTE_Deisenroth_AIME_384WELL_LUC_Inactive: CCTE's 384-well Estrogen Receptor Transactivation Assay without AIME metabolic competence (ERTA luciferase; metabolism negative), Deisenroth Lab (AID 2284038; active = hit-call score of the fitted dose curve at least 0.9, where 1 is the maximum;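 also: VM7Luc4E2 breast cells given medium preincubated 2 h with S9-free microspheres; hits raise estrogen receptor luciferase signal so potencies reflect agonists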)
# In short: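 Metabolism-negative mode: AIME lids stamped in alginate-water, no hepatic S9. 2 h chemical incubation → medium onto VM7Luc4E2 ERTA, 24 h. Readout luciferase luminescence; gain-of-signal fit vs 17beta-estradiol. Conc. 0.002 - 200 uM.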
# Estrogen receptor (Homo sapiens), sequence (P03372 whole entry, looked up): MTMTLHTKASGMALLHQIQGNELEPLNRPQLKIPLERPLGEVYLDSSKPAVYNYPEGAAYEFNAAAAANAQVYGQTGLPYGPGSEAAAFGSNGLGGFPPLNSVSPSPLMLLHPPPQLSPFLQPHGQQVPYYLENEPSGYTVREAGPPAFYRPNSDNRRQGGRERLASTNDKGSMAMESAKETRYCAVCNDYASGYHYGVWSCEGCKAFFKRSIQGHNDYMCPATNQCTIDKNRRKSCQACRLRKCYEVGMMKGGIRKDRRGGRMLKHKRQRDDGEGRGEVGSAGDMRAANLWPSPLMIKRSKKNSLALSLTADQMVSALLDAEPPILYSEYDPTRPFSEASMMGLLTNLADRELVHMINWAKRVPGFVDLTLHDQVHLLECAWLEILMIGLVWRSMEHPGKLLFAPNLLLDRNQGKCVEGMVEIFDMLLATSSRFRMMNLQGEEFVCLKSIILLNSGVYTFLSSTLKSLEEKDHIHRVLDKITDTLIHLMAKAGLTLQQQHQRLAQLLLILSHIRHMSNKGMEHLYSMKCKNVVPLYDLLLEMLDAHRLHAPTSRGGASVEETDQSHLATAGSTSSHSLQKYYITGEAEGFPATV
structure (smiles),measurement,setting,value
CC(CCl)OP(=O)(OC(C)CCl)OC(C)CCl (stereo not given),outcome,[1],inactive
same,AC50,[2],50 µM (active)
same,outcome,[2],inactive
same,outcome,[3],inactive
same,outcome,[4],inactive
N=C(N)C(F)(F)C(F)(F)C(F)(F)C(F)(F)C(F)(F)C(F)(F)C(F)(F)F,outcome,[1],inactive
same,outcome,[2],inactive
same,outcome,[3],inactive
same,outcome,[4],inactive
CCN(Cc1cccc(S(=O)(=O)O)c1)c1ccc(C(=C2C=CC(=[N+](CC)Cc3cccc(S(=O)(=O)O)c3)C=C2)c2ccc(O)cc2S(=O)(=O)[O-])cc1,AC50,[5],124 µM (active)
same,AC50,[6],100 µM (active)
same,outcome,[7],inactive
O=C(O)C(F)(F)C(F)(F)C(F)F,outcome,[1],inactive
same,outcome,[2],inactive
same,outcome,[3],inactive
same,outcome,[4],inactive
FC(F)(F)C(F)(F)C(F)(F)C(F)(F)C(F)(F)CCI,outcome,[1],inactive
same,AC50,[2],15 µM (active)
same,outcome,[3],inactive
same,AC50,[4],822 nM (active)
OC[C@@H](O)[C@@H](O)[C@H](O)[C@@H](O)CO,outcome,[1],inactive
same,outcome,[2],inactive
same,outcome,[3],inactive
same,outcome,[4],inactive
CC(C)(C)C(=O)CC(=O)C(F)(F)C(F)(F)C(F)(F)F,outcome,[1],inactive
same,AC50,[2],25.2 µM (active)
same,outcome,[3],inactive
same,AC50,[4],15000 nM (active)
O=C(O)C(F)(F)C(F)(F)C(F)(F)C(F)(F)C(F)(F)C(F)(F)C(F)(F)C(F)(F)Cl,outcome,[1],inactive
same,outcome,[2],inactive
same,outcome,[3],inactive
same,outcome,[4],inactive
Cc1ccc(S(=O)(=O)OCC(F)(F)C(F)(F)C(F)(F)C(F)(F)C(F)(F)C(F)F)cc1,outcome,[1],inactive
same,outcome,[3],inactive
C=CC(=O)OCC(F)(F)C(F)(F)C(F)(F)C(F)(F)COC(=O)C=C,AC50,[1],4.34 µM (active)
same,AC50,[2],4.2 µM (active)
same,AC50,[3],4.18 µM (active)
same,AC50,[4],2080 nM (active)
O=P(O)(O)OCCC(F)(F)C(F)(F)C(F)(F)C(F)(F)C(F)(F)C(F)(F)F,outcome,[1],inactive
same,outcome,[2],inactive
same,outcome,[3],inactive
same,AC50,[4],100 nM (active)
OCC(F)(F)C(F)(F)C(F)(F)F,outcome,[1],inactive
same,outcome,[2],inactive
same,outcome,[3],inactive
same,outcome,[4],inactive
CNC(=S)NC,outcome,[8],inactive
same,outcome,[9],inactive
same,outcome,[6],inactive
same,outcome,[7],inactive
FC(F)(F)C(F)(F)CNCC(F)(F)C(F)(F)F,outcome,[1],inactive
same,outcome,[2],inactive
same,outcome,[3],inactive
same,outcome,[4],inactive
NC(=O)C(F)(F)C(F)(F)C(F)(F)C(F)(F)F,outcome,[1],inactive
same,outcome,[3],inactive
CCCCCCC(C)OC(=O)CCCCC(=O)OC(C)CCCCCC (stereo not given),outcome,[8],inactive
same,outcome,[9],inactive
same,outcome,[6],inactive
same,outcome,[7],inactive
